Parameters in all cases: scale not given: direction of the effect not stated beside the values
Test [1] has as its target Protein translocase subunit SecA (Escherichia coli (strain K12)) (UniProt P10408). Briefly: Assay to Identify E. coli SecA ATPase Inhibitors. The class given is functional. The note with it: 30 µM.
Test [2] concerns the target T1, Ubiquitin-activating enzyme e1, putative (Leishmania donovani (strain BPK282A1)) (UniProt E9BSI1).
T1 sequence (whole entry): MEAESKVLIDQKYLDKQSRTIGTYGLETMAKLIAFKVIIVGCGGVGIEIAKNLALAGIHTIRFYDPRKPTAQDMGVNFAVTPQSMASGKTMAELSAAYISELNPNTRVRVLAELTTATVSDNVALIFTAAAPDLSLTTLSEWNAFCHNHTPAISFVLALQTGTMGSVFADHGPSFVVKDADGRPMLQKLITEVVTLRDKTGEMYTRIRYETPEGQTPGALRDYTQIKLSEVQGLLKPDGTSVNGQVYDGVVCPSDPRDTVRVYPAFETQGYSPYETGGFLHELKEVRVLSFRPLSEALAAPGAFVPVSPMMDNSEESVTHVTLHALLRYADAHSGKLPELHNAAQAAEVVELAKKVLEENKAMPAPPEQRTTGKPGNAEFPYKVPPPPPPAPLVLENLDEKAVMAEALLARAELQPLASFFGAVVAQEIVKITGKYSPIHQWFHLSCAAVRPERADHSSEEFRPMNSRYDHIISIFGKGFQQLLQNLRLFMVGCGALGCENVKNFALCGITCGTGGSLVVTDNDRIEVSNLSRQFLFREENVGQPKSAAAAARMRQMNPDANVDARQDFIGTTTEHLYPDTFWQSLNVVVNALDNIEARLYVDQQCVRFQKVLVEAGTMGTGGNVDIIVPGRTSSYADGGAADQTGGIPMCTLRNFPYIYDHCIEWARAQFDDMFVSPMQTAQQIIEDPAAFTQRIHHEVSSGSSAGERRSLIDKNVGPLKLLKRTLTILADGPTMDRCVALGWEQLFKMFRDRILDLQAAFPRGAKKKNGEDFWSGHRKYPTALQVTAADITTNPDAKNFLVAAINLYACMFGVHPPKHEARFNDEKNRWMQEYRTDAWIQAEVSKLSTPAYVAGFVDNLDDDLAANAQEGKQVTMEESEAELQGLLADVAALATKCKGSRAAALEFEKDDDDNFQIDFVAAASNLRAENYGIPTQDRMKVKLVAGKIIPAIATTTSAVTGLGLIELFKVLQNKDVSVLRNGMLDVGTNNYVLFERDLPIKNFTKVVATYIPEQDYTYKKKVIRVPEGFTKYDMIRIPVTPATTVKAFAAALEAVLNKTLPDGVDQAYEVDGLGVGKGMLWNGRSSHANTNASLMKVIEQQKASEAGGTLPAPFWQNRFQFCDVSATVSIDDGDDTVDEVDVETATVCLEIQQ
Briefly: Leishmania donovani Ubiquitin Activating Enzyme (LdE1). Format: functional. The note with it: 30 µM.

The target in test [3] is AMP-activated protein kinase, AMPK (Homo sapiens) (UniProt P54646+O43741+P54619+Q9UGJ0+Q9Y478+Q13131+Q9UGI9). The test can be described thus: AMP-dependent Kinase enzyme assay. An in vitro enzyme assay that detects ADP turnover that is directly proportional to AMPK activity. This uses naive AMPK that is activated during the assay with MK-8722. The class given is functional. The note with it: 30 µM.

Test [4] addresses Sialic acid-binding Ig-like lectin 9 (Homo sapiens) (UniProt Q9Y336). Briefly: Hs-Siglec9 ALPHAscreen SOP 20170721. To be noted: 10 µM.
In another test the test system is Trypanosoma cruzi. Briefly: Trypanosoma cruzi phosphomannomutase and mannose-1-phosphate guanylyltransferase assay. The class given is functional. To be noted: 10 µM.
Test [5] has as its target T2, Arginase-2, mitochondrial (Homo sapiens) (UniProt P78540).
T2 sequence (whole entry): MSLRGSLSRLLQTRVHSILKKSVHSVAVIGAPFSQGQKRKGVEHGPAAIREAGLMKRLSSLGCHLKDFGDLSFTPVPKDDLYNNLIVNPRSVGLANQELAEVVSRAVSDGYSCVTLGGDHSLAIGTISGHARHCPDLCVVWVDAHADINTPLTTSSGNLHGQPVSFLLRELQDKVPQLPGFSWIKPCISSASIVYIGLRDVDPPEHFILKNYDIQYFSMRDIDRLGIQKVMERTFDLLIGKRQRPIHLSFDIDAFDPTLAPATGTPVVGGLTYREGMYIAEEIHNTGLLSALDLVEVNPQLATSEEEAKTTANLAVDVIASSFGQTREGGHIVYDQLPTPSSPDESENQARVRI
The test can be described thus: in vitro enzyme assay to detect the production of urea directly proportional to the activity of Arginase II. Note: in the data most compounds retested in dose-response had high values. To be noted: 33.3 µM. Format: functional.

Test [6] concerns the target T3, Proteasome subunit beta (Trypanosoma cruzi) (UniProt O96673).
T3 sequence (whole entry): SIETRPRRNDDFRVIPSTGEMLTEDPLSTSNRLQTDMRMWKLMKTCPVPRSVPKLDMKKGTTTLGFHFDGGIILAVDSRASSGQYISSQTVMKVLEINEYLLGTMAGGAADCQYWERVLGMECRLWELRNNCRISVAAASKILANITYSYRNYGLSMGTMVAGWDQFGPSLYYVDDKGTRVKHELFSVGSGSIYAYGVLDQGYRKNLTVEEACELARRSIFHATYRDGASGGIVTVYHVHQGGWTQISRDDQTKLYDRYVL
The test can be described thus: Trypanosoma cruzi proteasome chymotrypsin-like activity (TcProtChymo) assay. Note: in the data most compounds retested in dose-response had high values. The note with it: 9.37 µM. Format: functional.

The next test is filed under the species Homo sapiens. Briefly: To identify inhibition of the IFN signalling (Jak-Stat) pathway via expression of an eGFP reporter gene under the control of an IFN-stimulated response element (ISRE) containing MxA promoter. The class given is functional. The note with it: 30 µM.
In test [7] the target is T4, Tyrosyl-tRNA synthetase, putative (Trypanosoma cruzi (strain CL Brener)) (UniProt Q4DSP6).
T4 sequence (whole entry): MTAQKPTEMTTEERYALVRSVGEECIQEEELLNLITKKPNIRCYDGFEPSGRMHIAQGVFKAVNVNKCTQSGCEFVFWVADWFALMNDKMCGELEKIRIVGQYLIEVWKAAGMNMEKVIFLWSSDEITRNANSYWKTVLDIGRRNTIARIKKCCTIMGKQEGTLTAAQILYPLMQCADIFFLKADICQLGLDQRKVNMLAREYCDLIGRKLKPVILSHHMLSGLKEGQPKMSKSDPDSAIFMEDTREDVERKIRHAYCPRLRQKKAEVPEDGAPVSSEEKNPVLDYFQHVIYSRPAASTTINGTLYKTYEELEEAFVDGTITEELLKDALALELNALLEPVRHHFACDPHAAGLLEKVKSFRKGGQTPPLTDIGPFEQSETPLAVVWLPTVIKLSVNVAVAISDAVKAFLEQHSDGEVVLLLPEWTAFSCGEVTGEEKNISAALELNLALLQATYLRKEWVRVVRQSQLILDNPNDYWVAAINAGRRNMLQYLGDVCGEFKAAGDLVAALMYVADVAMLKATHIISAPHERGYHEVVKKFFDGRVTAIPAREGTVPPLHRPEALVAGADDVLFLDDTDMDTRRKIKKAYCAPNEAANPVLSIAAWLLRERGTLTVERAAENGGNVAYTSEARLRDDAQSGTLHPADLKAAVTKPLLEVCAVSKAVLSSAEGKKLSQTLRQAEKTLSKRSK
The test can be described thus: Trypanosoma cruzi tyrosyl tRNA synthetase (TcYRS) _High Tyrosine SOP. Note: in the data most compounds retested in dose-response had high values. Format: functional. The note with it: 30 µM.

For test [8], the target named is T4, Tyrosyl-tRNA synthetase, putative (Trypanosoma cruzi (strain CL Brener)). Briefly: Trypanosoma cruzi tyrosyl tRNA synthetase (TcYRS) SOP. Format: functional. The note with it: 30 µM.
Test [9] has as its target Chromo domain-containing protein 1 (Saccharomyces cerevisiae (strain ATCC 204508 / S288c) (Baker's yeast)) (UniProt P32657). Briefly: ScCHD-1 Enzyme Inhibition Assay. Note: in the data most compounds retested in dose-response had high values. To be noted: 30 µM. Format: functional.

Each structure is given as a SMILES string. For some assays here: Potency and affinity values are given separately.

Drawing on ChEMBL document CHEMBL3988442, “University of Dundee, Small-Polar-MMV Screening Library” (2021), this text covers Percent Effect for ten compounds.

Chromo domain-containing protein 1 (Saccharomyces cerevisiae (strain ATCC 204508 / S288c) (Baker's yeast)), sequence (P32657 whole entry, the tested form may be a part): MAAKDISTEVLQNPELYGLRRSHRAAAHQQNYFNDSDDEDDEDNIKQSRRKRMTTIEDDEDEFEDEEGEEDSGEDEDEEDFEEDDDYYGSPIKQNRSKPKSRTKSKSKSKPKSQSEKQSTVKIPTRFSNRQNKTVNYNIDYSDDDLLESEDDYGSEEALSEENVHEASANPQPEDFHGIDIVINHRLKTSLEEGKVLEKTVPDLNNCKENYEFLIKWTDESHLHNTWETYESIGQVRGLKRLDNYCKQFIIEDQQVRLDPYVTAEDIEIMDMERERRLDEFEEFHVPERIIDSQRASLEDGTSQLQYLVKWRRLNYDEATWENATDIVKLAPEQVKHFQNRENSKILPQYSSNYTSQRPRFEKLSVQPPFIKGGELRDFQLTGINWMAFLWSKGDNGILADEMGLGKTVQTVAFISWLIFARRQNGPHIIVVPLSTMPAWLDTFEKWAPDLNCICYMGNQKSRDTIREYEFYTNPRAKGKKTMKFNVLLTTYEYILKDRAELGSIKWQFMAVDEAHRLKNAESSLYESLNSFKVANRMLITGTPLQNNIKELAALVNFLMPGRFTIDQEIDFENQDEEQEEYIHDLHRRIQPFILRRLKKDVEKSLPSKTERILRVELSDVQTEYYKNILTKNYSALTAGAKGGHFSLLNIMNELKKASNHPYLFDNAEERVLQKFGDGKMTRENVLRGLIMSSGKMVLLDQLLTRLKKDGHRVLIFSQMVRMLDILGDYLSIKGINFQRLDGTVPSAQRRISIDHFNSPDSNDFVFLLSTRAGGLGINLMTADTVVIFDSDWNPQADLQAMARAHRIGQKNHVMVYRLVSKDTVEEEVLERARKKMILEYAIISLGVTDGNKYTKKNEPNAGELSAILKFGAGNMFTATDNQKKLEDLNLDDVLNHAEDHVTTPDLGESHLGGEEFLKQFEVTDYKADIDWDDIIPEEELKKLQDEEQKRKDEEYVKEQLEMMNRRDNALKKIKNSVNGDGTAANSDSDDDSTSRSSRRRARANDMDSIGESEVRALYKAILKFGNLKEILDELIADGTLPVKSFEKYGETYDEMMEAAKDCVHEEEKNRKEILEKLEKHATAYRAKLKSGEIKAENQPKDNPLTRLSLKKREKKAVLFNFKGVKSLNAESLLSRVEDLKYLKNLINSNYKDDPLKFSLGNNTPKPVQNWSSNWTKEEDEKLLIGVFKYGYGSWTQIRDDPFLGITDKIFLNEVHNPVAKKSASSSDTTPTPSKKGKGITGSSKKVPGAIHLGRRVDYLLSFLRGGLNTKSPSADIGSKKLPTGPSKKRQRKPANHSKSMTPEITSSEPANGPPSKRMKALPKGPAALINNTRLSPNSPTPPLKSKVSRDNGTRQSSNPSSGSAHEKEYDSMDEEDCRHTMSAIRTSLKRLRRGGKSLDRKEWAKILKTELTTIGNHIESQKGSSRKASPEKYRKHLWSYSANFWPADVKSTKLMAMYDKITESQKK
Sialic acid-binding Ig-like lectin 9 (Homo sapiens), sequence (Q9Y336 whole entry): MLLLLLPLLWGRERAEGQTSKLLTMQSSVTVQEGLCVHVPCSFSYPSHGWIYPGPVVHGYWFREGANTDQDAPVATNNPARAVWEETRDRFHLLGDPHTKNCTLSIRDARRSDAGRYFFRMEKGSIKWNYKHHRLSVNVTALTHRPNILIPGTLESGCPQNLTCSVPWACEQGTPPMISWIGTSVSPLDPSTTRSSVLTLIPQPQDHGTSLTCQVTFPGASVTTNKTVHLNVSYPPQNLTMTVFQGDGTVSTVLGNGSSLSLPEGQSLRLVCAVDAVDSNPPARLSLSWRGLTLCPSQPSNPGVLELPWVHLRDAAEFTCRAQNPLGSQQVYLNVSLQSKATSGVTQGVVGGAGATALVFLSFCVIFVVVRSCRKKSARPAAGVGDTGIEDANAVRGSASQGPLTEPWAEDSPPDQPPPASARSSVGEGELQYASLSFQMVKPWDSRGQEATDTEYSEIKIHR
Protein translocase subunit SecA (Escherichia coli (strain K12)), sequence (P10408 whole entry): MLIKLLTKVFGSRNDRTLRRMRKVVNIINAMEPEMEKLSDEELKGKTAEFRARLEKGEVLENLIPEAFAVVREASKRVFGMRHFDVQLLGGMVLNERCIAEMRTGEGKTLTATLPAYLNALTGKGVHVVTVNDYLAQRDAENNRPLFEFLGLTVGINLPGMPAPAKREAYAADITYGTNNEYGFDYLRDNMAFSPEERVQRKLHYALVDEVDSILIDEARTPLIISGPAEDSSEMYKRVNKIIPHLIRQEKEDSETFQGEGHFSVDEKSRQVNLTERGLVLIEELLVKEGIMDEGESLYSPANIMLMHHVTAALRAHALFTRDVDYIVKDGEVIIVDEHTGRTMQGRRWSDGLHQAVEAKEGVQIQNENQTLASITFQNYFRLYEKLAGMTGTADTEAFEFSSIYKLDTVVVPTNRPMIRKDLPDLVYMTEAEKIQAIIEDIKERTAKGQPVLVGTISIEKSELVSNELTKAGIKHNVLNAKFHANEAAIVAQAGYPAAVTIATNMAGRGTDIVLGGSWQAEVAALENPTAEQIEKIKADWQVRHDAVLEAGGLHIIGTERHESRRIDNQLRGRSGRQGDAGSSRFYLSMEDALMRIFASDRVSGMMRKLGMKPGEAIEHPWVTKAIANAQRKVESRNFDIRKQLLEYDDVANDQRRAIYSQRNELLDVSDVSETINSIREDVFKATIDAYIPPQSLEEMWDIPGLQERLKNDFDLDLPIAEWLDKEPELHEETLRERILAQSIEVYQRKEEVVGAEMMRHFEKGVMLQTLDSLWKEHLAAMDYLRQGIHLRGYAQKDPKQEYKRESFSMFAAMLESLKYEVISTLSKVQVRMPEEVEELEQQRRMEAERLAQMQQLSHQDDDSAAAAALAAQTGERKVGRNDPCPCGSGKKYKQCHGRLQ

With `O=C(N1CCCC1)N1CCc2ncnc(C3CCOC3)c2CC1` (stereo not given), the Percent Effect in test [1] is 2.86%; in test [2] it was -2.67%; in [3], 9.11%; in test [4] it was 2.99%; in the test on Trypanosoma cruzi, -0.591%; in test [5], 3.5%. In addition, the Percent Effect in [6] is 7.14%; in the test filed under Homo sapiens, 3.4%; in test [7], 3.19%; in test [8], -1.28%; in test [9], -1.1%.
Consider `CNC(=O)c1cccc(NC(=O)CN2CCN(S(C)(=O)=O)CC2)c1`, for which the Percent Effect was -3.07% in test [1]; 18.9% in test [2]; -6.24% in test [3]; 18.5% in test [4]; 5.57% in the test on Trypanosoma cruzi; 4.22% in test [5]. Besides, the Percent Effect in test [6] was 13.8%; in the test listed under Homo sapiens it was 8.76%; in test [7], 5.38%; in test [8] it was 16.1%; in [9], -3.08%.
Take `O=C1CCCCN1Cc1cccc(NC(=O)N2CCSCC2)c1`: the Percent Effect is -4.11% in test [1]; 9.72% in test [2]; -6.98% in test [3]; 26% in [4]; 2.43% in the test with Trypanosoma cruzi; 8.83% in test [5]. In addition, the Percent Effect in [6] is 12.1%; in the test filed under Homo sapiens it was 8.32%; in test [7], 6.32%; in test [8], 12.8%; in [9], -6.96%.
As for `CCn1nc(C)c2nnn(CC(=O)Nc3c(C)cccc3C)c(=O)c21`, the Percent Effect in test [1] is -7.15%; in [2], 17.3%; in [3], -10.2%; in test [4], -3.51%; in the test on Trypanosoma cruzi, 5.5%; in test [5], -2.99%. In addition, the Percent Effect in test [6] is 5.73%; in the test listed under Homo sapiens, 4.38%; in [7], 6.35%; in test [8], 12.8%; in test [9], -16.1%.
As for `Cc1cccn2c(=O)cc(OC(=O)c3ccccc3)nc12`, the Percent Effect in [1] is 1.09%; in test [2] it was 0%; in test [3] it was 45.4%; in [4] it was -1.9%; with Trypanosoma cruzi, -4.97%; in test [5], -14.2%. In addition, the Percent Effect was 5.27% in test [6]; -1.07% in the test listed under Homo sapiens; 0% in test [7]; 0% in test [8]; -3.23% in test [9].
Consider `CSc1cccc(CNC(=O)C2CC(=O)N(CCN(C)C)C2)c1` (stereo not given), for which the Percent Effect in [1] was 0.794%; in test [2], 5.33%; in test [3] it was -10.1%; in test [4], 4.4%; in the test on Trypanosoma cruzi it was -2.82%; in [5], 1.56%. Besides, the Percent Effect in test [6] is 15.7%; in the test filed under Homo sapiens, 9.77%; in [7], 4.92%; in test [8], 13.6%; in [9], -3.47%.
`CCOCC(=O)N1C[C@@H](O)[C@H](N(C)Cc2ccc(OC)cc2)C1`: the Percent Effect is -3.53% in [1]; 4.05% in test [2]; 6.78% in test [3]; 3.17% in [4]; -1.19% with Trypanosoma cruzi; 0.232% in test [5]. Moreover, the Percent Effect was 9.05% in [6]; 6.37% in the test filed under Homo sapiens; 5.38% in test [7]; 9.09% in test [8]; -14.5% in test [9].
With `O=C(c1ccsc1)N1CCc2c(COCc3ccncc3)cncc2C1`, the Percent Effect in [1] is 0.395%; in [2], -8.22%; in [3], 0.499%; in test [4], 1.44%; in the test on Trypanosoma cruzi it was -0.397%; in test [5] it was 1.2%. In addition, the Percent Effect was 10% in test [6]; 3.9% in the test listed under Homo sapiens; 3.12% in test [7]; 3.7% in [8]; -0.158% in test [9].
Regarding `Cn1ccnc1C(NCc1csc(Br)c1)c1ccccc1` (stereo not given), the Percent Effect in test [1] was -4.88%; in test [2], 21.6%; in [3] it was 3.42%; in [4] it was 17.4%; in the test on Trypanosoma cruzi it was 4.92%; in test [5], 1.66%. Also, the Percent Effect was 13.8% in test [6]; 12.7% in the test filed under Homo sapiens; 12.9% in test [7]; 30.5% in test [8]; -7.11% in test [9].
As to `O=C(Nc1ccc(N2CCCC2)nc1)N1CCc2ccccc2C1`, the Percent Effect in [1] is -3.4%; in test [2], 0%; in test [3], -13.6%; in test [4], 2.55%; with Trypanosoma cruzi it was -6.45%; in test [5], 3.75%. Further, the Percent Effect is 20.7% in test [6]; 7.01% in the test listed under Homo sapiens; 15.8% in [7]; 18.3% in test [8]; 0.41% in [9].
